Experimental data from PubChem BioAssay.
Active and inactive are the calls of the source. Cut-off read from the data, not from the text of the source, unless noted: active = inhibition above about 30%; inactive = the rest.

Legend:
[1] = molecular target: Nuclear receptor coactivator 3 (Homo sapiens) (UniProt Q9Y6Q9); assay: SRC3 coactivator transcriptional activity inhibitors, confirmation, cell-based, luminescence, quadruplicate (AID 588792;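 active = mean inhibition over 43.08%, the solvent-only control mean plus 3 SD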;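 note: 0% = DMSO treated cells and 100% = gossypol at 36 µM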); conditions: HEK293 GAL4-SRC3 luciferase reporter, at 3.6 µM, active compounds read high
[2] = test system: transactivating tegument protein VP16 (Human herpesvirus 1), Gal4-VP16 luciferase reporter; assay: VP16 transactivation inhibitors, counter-screen for SRC3 inhibitor project, cell-based, luminescence, high throughput (AID 588794); conditions: mammalian cells, VP16-driven luciferase reporter luminescence; at 3.6 µM; active compounds read high
[3] = molecular target: Nuclear receptor coactivator 1 (Homo sapiens) (UniProt Q15788); assay: SRC1 coactivator transcriptional activity inhibitors, confirmation, cell-based, luminescence, quadruplicate (AID 588820;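 active = mean inhibition above 46.68%, the untreated control wells mean plus 3 SD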;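 note: 0% = DMSO wells and 100% = gossypol 36 µM treated wells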); conditions: HEK293 GAL4-SRC1 luciferase reporter, at 3.6 µM, active compounds read high
[4] = VP16 transactivation inhibitors, counter-screen for SRC1 inhibitor project, cell-based, luminescence, high throughput (AID 588824; in the data active = inhibition above about 25%); conditions: cell-based VP16 transactivation luciferase luminescence; at 3.6 µM; active compounds read high
[5] = StAR promoter reporter inhibitors, counter-screen for LRH-1 inverse agonist project, cell-based, luminescence, high throughput (AID 651611; in the data active = inhibition above about 28%); conditions: StAR promoter luciferase reporter counterscreen, at 3.6 µM, active compounds read high
[6] = molecular target: Nuclear receptor subfamily 5 group A member 2 (Homo sapiens) (UniProt O00482); assay: LRH-1 (NR5A2) inverse agonists, retest, confirmation, cell-based, luminescence (AID 651613; in the data active = inhibition above about 42%;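 note: HEK293T cells co-transfected with LRH-1 and StAR promoter luciferase reporter; 0% = vehicle wells and 100% = parental cells lacking receptor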); conditions: cell-based LRH-1 luciferase reporter, inverse agonism; at 3.6 µM; active compounds read high
[7] = molecular target: Steroidogenic factor 1 (Homo sapiens) (UniProt Q13285); assay: SF1 (NR5A1) inverse agonists, counter-screen for LRH-1 inverse agonist project, cell-based, luminescence, high throughput (AID 651614; in the data active = inhibition above about 44%;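 note: cells cotransfected with StAR promoter reporter and SF1 expression vector; 0% = vehicle on cells with receptor and 100% = vehicle on cells lacking receptor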); conditions: cell-based SF1 luciferase reporter, at 3.6 µM, active compounds read high
[8] = VP16 transactivation reporter inhibitors, counter-screen for LRH-1 inverse agonist project, cell-based, luminescence, high throughput (AID 651615; in the data active = inhibition above about 33%); conditions: Gal4-VP16 luciferase reporter cells, at 3.6 µM, active compounds read high
[9] = test system: transactivating tegument protein VP16 (Human herpesvirus 1); assay: VP16 transactivation reporter inhibitors, counter-screen for SRC2 inhibitor project, cell-based, luminescence, single concentration (AID 652007; in the data active = inhibition above about 36%); conditions: cell-based VP16 transactivation luciferase reporter, at 8.9 µM, active compounds read high
[10] = molecular target: Nuclear receptor coactivator 2 (Homo sapiens) (UniProt Q15596); assay: SRC2 coactivator transcriptional activity inhibitors, confirmation, cell-based, luminescence, HEK293, triplicate (AID 652008;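 active = mean inhibition above 46.5%, the solvent-only control mean plus 3 SD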;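 note: 0% = DMSO-treated cells and 100% = Gossypol at 36 µM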); conditions: HEK293 GAL4-SRC2 luciferase reporter, at 8.9 µM, active compounds read high

Measured: inhibition

Sequence of Nuclear receptor coactivator 3 (Homo sapiens) (Q9Y6Q9 whole entry, looked up, the tested form may be a part): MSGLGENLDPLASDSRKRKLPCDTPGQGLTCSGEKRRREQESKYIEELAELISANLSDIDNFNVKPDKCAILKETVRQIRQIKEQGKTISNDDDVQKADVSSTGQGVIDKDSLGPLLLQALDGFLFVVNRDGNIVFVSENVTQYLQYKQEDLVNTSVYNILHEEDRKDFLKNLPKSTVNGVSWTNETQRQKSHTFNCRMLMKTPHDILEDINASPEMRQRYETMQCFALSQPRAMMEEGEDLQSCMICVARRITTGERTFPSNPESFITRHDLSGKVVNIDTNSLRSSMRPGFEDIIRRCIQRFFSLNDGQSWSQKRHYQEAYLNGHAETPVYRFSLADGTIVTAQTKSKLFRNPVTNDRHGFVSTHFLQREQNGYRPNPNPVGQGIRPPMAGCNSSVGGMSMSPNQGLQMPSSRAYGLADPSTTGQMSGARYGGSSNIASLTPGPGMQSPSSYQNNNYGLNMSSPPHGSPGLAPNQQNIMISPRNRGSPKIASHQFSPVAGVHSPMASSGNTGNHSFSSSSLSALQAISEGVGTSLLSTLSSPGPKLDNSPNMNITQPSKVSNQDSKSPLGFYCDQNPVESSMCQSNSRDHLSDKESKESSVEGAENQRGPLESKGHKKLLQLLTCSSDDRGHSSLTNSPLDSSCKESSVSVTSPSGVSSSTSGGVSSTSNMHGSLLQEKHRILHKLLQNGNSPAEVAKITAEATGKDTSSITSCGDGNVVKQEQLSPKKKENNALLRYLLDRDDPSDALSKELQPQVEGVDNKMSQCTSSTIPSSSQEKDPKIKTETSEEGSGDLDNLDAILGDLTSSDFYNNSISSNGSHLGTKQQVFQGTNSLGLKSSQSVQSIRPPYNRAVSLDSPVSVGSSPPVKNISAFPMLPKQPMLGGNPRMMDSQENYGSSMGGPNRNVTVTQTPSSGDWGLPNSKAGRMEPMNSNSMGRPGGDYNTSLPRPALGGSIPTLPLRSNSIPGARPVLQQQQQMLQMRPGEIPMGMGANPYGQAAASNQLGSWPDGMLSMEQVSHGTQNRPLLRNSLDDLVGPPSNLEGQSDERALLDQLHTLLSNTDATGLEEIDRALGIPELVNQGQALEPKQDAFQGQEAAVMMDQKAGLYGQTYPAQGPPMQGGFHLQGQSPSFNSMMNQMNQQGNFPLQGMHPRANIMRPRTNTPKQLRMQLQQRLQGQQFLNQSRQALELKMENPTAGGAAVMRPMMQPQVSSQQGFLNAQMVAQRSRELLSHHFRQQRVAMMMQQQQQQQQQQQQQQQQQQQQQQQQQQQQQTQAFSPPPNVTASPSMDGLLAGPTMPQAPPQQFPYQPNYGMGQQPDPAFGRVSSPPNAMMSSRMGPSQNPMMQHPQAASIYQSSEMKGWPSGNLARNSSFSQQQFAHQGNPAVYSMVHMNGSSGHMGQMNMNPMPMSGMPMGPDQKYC
Sequence of Nuclear receptor coactivator 1 (Homo sapiens) (Q15788 whole entry, looked up, the tested form may be a part): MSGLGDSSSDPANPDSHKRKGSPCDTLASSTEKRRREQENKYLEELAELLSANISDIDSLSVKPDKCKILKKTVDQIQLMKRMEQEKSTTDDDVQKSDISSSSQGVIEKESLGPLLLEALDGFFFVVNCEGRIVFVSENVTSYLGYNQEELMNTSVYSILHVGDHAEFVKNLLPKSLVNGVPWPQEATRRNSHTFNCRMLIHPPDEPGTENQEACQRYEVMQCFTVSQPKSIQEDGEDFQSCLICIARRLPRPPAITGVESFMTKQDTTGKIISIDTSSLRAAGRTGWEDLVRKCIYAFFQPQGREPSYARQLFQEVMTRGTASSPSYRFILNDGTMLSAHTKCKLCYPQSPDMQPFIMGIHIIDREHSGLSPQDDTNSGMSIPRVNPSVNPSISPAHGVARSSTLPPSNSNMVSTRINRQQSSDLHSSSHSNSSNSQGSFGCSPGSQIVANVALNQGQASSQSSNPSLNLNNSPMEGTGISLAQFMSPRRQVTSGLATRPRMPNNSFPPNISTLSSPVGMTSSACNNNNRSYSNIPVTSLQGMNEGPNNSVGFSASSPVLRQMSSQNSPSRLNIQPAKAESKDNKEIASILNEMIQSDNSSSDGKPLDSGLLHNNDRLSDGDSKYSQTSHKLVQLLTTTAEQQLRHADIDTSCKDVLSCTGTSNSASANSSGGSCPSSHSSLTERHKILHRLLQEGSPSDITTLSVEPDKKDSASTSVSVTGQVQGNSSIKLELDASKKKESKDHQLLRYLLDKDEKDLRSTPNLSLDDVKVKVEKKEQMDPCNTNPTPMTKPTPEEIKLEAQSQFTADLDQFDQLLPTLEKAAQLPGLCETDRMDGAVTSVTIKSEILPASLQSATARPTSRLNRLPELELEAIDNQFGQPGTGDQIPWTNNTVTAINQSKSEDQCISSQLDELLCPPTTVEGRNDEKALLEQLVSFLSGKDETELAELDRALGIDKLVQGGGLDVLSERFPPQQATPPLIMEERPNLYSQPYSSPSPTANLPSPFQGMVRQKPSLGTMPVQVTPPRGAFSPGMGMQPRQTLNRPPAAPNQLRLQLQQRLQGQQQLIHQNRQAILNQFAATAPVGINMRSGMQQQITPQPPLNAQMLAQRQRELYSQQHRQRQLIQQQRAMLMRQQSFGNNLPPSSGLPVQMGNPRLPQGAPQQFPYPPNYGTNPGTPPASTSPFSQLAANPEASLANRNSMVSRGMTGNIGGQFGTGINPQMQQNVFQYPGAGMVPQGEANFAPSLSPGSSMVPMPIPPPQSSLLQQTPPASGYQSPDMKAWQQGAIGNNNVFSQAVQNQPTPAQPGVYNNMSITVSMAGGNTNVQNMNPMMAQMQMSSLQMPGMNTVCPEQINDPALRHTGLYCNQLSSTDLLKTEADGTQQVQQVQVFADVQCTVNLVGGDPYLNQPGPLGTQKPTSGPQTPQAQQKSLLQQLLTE
Sequence of Nuclear receptor coactivator 2 (Homo sapiens) (Q15596 whole entry, looked up, the tested form may be a part): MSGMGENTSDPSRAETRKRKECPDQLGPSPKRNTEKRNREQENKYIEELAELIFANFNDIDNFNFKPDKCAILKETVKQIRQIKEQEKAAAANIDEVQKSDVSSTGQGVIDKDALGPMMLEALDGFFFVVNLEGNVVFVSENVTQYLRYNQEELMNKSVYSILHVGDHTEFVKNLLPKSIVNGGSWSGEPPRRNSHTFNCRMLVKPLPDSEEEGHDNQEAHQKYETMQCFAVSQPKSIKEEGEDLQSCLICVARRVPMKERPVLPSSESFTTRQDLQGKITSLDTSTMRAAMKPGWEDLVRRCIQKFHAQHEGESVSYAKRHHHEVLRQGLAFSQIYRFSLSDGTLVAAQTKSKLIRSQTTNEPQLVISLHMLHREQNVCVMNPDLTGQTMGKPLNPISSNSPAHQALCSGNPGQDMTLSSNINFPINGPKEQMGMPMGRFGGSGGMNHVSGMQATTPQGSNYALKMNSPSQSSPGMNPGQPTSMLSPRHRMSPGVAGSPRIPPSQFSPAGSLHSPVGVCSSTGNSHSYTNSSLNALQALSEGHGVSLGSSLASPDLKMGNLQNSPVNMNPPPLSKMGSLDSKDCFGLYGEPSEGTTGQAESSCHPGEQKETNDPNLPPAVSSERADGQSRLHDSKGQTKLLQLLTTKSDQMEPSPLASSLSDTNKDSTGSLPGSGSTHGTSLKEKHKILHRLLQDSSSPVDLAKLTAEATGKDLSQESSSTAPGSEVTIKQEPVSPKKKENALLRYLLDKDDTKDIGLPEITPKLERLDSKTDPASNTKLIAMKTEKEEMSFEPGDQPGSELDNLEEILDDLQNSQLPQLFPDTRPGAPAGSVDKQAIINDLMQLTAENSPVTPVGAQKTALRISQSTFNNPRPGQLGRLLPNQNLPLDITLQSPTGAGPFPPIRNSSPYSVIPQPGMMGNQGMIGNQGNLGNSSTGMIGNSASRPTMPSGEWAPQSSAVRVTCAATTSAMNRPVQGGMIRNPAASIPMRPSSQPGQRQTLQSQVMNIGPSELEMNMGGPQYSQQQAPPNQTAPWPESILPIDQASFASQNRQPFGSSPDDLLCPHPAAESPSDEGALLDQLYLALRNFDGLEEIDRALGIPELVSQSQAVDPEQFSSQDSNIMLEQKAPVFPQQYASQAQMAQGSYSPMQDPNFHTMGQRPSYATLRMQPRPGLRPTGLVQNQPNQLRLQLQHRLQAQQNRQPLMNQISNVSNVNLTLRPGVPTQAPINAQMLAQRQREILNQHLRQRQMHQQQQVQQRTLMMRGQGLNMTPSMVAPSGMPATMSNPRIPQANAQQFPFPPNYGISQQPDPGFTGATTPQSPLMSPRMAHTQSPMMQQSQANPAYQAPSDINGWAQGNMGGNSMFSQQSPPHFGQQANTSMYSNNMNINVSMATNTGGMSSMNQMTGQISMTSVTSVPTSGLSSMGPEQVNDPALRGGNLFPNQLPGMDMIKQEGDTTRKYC
Sequence of Nuclear receptor subfamily 5 group A member 2 (Homo sapiens) (O00482 whole entry, looked up): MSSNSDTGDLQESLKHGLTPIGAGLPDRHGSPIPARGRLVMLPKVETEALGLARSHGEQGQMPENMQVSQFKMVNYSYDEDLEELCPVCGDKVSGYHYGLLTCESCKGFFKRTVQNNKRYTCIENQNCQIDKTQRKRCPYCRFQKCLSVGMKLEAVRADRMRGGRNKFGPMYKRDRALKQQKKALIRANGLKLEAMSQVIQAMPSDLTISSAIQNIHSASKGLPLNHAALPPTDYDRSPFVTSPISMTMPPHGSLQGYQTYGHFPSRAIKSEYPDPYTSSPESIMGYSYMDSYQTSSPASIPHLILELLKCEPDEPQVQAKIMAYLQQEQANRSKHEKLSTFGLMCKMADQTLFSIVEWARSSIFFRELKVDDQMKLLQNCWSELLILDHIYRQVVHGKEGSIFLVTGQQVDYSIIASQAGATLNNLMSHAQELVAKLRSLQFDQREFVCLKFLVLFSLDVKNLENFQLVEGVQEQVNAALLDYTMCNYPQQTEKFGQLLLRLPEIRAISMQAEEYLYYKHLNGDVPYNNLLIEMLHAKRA

CC(C)(C)C(=O)Nc1ccc(NC(=O)c2ccco2)nc1
active: [1] 69.9% | [2] 64.1% | [4] 39.8% | [5] 56.1% | [7] 59.4% | [8] 36.7% | [9] 72.7% | [10] 92.8%
inactive: [3] 39.4% | [6] 15.6%

COc1ccc2cc3c(N)nn(C(=O)c4ccccc4[N+](=O)[O-])c3nc2c1
active: [1] 76.5% | [2] 59.9% | [3] 64.8% | [4] 61.3% | [5] 44.6% | [6] 67.5% | [7] 46.9% | [8] 78% | [10] 46.6%
inactive: [9] 3.64%

CC[C@@]1(O)C(=O)OCc2c1cc1n(c2=O)Cc2cc3c(N)cccc3nc2-1
active: [1] 91.8% | [2] 77.3% | [3] 58.2% | [4] 74.7% | [5] 84.6% | [6] 104% | [7] 92% | [8] 77.2% | [10] 51.9%
inactive: [9] 30.5%

COc1cccc(N2CCN(c3ncnc4c3cnn4-c3ccc(C)cc3C)CC2)c1
active: [1] 88.3% | [2] 81.1% | [3] 54.6% | [4] 86.2% | [5] 83.2% | [6] 97.4% | [7] 89.8% | [8] 90.2% | [9] 81.1% | [10] 72.1%

C[C@@H](C(=O)Nc1ccc2c(c1)OCCO2)n1c(=O)[nH]c2ccccc2c1=O
inactive: [1] 34.5% | [2] -0.03% | [3] -4.84% | [4] -17.6% | [5] -11.4% | [6] -28.3% | [7] 20.2% | [8] -18.1% | [9] 3.58%
active: [10] 68.7%
